# Assay results published in PubChem BioAssay (NCI).
# This is part of a sample that, as a whole, favours compounds with a hit. Of some 83,000 tested, about 20% had one in any assay.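 Plates (96-well) were seeded with cells, treated with compound at one concentration, and incubated for 48 hours before percent growth was determined.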 Values without a mark were called inactive. The source made the active and inactive calls.
# Tested on: SK-MEL-2 melanoma
# Assay: NCI-60 one-dose screen, 48 h (100 = growth as untreated, 0 = no growth, -100 = all killed)
# Conditions: 10 µM unless noted
# Procedure: Growth inhibition of the SK-MEL-2 human tumor cell line is measured as a screen for anti-cancer activity. Cells are grown in 96 well plates and exposed to the test compound for 48 hours. Compounds are tested at a single concentration, which is 10^-5 M for most compounds. The reported endpoint is percent growth (GI% or GIPRCNT), where numbers from 0 - 100% represent growth inhibition, and numbers from -100% - 0 represent cell death. For example, a value of 40 represents 60% growth inhibition. A value of 0 means no net growth occurred over the course of the experiment. A value of -40 indicates 40% of cells at the beginning of the experiment died by the end of the experiment. A value of -100 means all cells are dead at the end of the experiment.
# NCI-60 Human Tumor Cell Lines Screen was performed using the standard one-dose NCI protocol, which is described in more detail at https://dtp.cancer.gov/discovery_development/nci-60/default.htm.
# Compounds with GIPRCNT values below 10 were considered active. Activity score was based on GIPRCNT using the following formula: […]
# Score is 0 for GIPRCNT values of 100 or above, 50 for GIPRCNT values of 0, and 100 for GIPRCNT values of -100.
row,SMILES,growth
1,CC1CC=CCC12C(=O)NC(=S)NC2=O (stereo not given),131%
2,CNC(=O)Oc1cccc(OC)c1,89.8%
3,CNC(=O)Oc1ccccc1,118%
4,O=C(O)CNC(=O)c1ccccc1,97.2%
5,CC(=O)O[C@H]1CCC2(C)C(=CCC3C2CCC2(C)/C(=N/OC(=O)c4ccc(N(CCCl)CCCl)cc4)CCC32)C1 (stereo not given in full),99.2%
6,COC[CH2][Hg][C]#[C][Hg][CH2]COC,41.9%
7,c1ccc(-c2ccc3ccccc3[o+]2)cc1,88.8%
8,CN1CCN(C(=O)COc2ccc(/C=C3\CC4C5CC=C6CC(Cl)CCC6(C)C5CCC4(C)C3=O)cc2)CC1 (stereo not given),89.8%
9,CCN1CC2(CN(CC)C1=S)C(=O)NC(=O)NC2=O,99%
10,Cn1cnnc1[S-].[Au+].c1ccc([PH+](c2ccccc2)c2ccccc2)cc1,0.754% (active)
11,Fc1ccc(C2=NN(c3ccccc3)C(c3sc(N(CCCl)CCCl)nc3Cl)C2)cc1 (stereo not given),84.5%
12,CC1(C)CC2(CC(C)(C)c3cc(O)c(O)cc32)c2cc(O)c(O)cc21,110%
13,CC(=O)[O][Hg][c]1nc2c(c(=O)n(C)c(=O)n2C)n1C,98.6%
14,OC1(c2ccccc2F)c2ccccc2C2=NCCN21 (stereo not given),94.6%
15,CCOc1c(Cl)cc(CNC(C)C(O)c2ccccc2)cc1OC (stereo not given),72.7%
16,Cc1cc(NC(=O)/C=C/c2ccc([N+](=O)[O-])cc2)ccc1S(=O)(=O)F,107%
17,CC1(C)N=C(N)N=C(N)N1c1ccc(CCCCc2ccc(S(=O)(=O)F)cc2)cc1,56.1%
18,ClCCN(CCCl)c1nc(Cl)c(C2CC(c3ccccc3)=NN2c2ccccc2)s1 (stereo not given),93.9%
19,CNC(=O)Oc1ccccc1-c1ccccc1,76.3%
20,O=S(=O)(F)c1ncnc2nc[nH]c12,85.8%

row,SMILES,growth
1,CCOc1ccc(C(O)CN(C)Cc2ccccc2)cc1Cl (stereo not given),102%
2,S=P(N1CCCCCC1)(N1CC1)N1CC1,97.9%
3,CC(=O)[O][Hg][c]1ccccc1,-52.9% (active)
4,CC[C@@H](C)/C=C(C)/C=C/C(=O)c1c(O)c(-c2ccc(O)cc2)cn(O)c1=O,59.7%
5,COc1cc(NCCCCCN=C(N)N)c2ncccc2c1,43.3%
6,COc1ccc2c(c1)NC1=C(C(=O)OC1)C2c1cc(OC)c(OC)c(OC)c1 (stereo not given),15.7%
7,COc1cc(C2(C#N)CCN(C)CC2)cc(OC)c1OC,109%
8,O=C1NC2(CCNCC2)Nc2ccccc21,98.1%
9,COc1cc(C2CC(=O)Nc3nc(N)[se]c32)c(OC)c2c1OCO2 (stereo not given),101%
10,O=C(N/N=C/c1ccc(N(CCCl)CCCl)cc1)c1cc(=O)[nH]c(=O)[nH]1,109%
11,O=CN1N=C(c2ccccc2)CC1c1sc(N(CCCl)CCCl)nc1Cl (stereo not given),77.2%
12,CC1(C)N=C(N)N=C(N)N1c1ccc(CCCCc2ccc(Cl)cc2S(=O)(=O)F)c(Cl)c1,38.3%
13,CN(C)P1(N(C)C)=NP(N(C)C)(N(C)C)=NP(N(C)C)(N(C)C)=N1,98.2%
14,CC(C)(C)NCC(O)c1ccccc1Cl (stereo not given),-20.2% (active)
15,Cc1cccc(N=C2c3cc([N+](=O)[O-])ccc3-c3c2cc([N+](=O)[O-])cc3[N+](=O)[O-])c1,12.1%
16,CC(=O)OC1CCC2(C)C(=CCC3C4CC(CN5CC5)C(=O)C4(C)CCC32)C1 (stereo not given),106%
17,Nc1cccc2c1Oc1ccccc1O2,98%
18,CC(=O)O[C@H]1CC[C@H]2[C@@H]3CC[C@H]4CC=C(C)C[C@]4(C)[C@H]3CC[C@]12C,110%
19,COC(=O)C1CC2c3ccccc3C1c1ccccc12 (stereo not given),103%
20,N#C[Se]CCN1C(=O)C2C(C1=O)[C@H]1C=C[C@@H]2S1 (stereo not given in full),23.4%
